Hits are enriched below; roughly 7.5% of the tested compounds scored in any of these assays.
FBPA Giardia inh = inhibitors of Giardia lamblia fructose-1,6-bisphosphate aldolase; Potency, µM (series often up to 59.6 µM), without a hit: at the top dose activity, negative = inhibition, hits mostly inhibitors; A8B2U2; 290,000 tested, 0.71% active; purified Giardia FBPA; further: potency means the concentration at half of the fitted maximal effect; nearly all actives have a fitted effect of over 55% in size
Target sequence (A8B2U2 whole entry, looked up): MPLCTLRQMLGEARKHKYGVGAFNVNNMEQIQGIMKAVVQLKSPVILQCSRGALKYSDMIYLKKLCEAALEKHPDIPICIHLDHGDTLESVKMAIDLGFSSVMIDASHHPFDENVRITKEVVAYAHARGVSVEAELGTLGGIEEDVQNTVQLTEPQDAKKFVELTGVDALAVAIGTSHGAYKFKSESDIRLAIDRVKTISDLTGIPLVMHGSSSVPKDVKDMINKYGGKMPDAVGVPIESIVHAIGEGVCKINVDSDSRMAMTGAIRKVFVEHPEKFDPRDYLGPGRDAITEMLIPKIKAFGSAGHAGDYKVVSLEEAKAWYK
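40 nM FBPA preincubated 10 min at RT with compound (up to 57.5 uM final), then substrate plus GAPDH/TPI/NAD/arsenate coupling and diaphorase/resazurin added. Fluorescence read after 20 min at RT, 525/598 nm.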
HCMV antiviral = inhibitors of human cytomegalovirus | HFF cells, HCMV-luciferase reporter, 72 h; stronger effect = lower value | activity change, negative = inhibition, % at 57.5 µM | 410,000 tested, 4.5% active | AID 1259415; in the data active means activity change below about -60%; inconclusive means no clear call, values can overlap the other calls; inactive means above about -39%
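Screen run at 2 compound doses on HFFs infected with reporter HCMV, MOI 1 PFU/cell. Luciferase activity from cell lysates at 72 h post infection gave inhibition relative to buffer-only and Salinomycin wells.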
FMDV inh = antivirals against foot and mouth disease virus | FMDV antiviral cell-based qHTS | Potency, µM (titrated, usually from 57.9 µM), for the others: top-dose activity change, negative = inhibition, actives largely listed as inhibitors | 410,000 tested, 1.2% active | AID 1159524; calls by dose curve; tested in HEK293T cells; further: read-out not given here; potency means the concentration at half of the fitted maximal effect; nearly all actives have a fitted effect of over 45% in size
HCV inh = blocks hepatitis C virus | Huh7.5.1 HCVcc-Cre infection, luciferase reporter, 44 h | Potency, µM (series often up to 41.8 µM), inactives show at the top dose activity change, negative = inhibition, hits mostly inhibitors | 340,000 tested, 3.4% active; further: potency means the concentration at half of the fitted maximal effect
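Seed cells (1,000/well) for 4 h; treat with compound and infect with HCVcc-Cre, moi about 0.5. Incubate 44 h, then detect luciferase activity.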
VACV mCherry inh = inhibitors of vaccinia virus infection (mCherry reporter signal); Vaccinia virus mCherry reporter infection, fluorescence; Potency, µM (top dose mostly 36.5 µM), for inactives: at the highest dose activity change, negative = inhibition, most hits filed as inhibitors; 310,000 tested, 0.63% active; AID 720579; calls by dose curve; tested in A549 cells; further: potency means the concentration at half of the fitted maximal effect; nearly all actives have a fitted effect of over 35% in size
VACV Venus inh = inhibitors of vaccinia virus (Venus reporter); Vaccinia virus Venus reporter expression, fluorescence; Potency, µM (titrated, usually from 36.5 µM), without a hit: top-dose activity change, negative = inhibition, most hits filed as inhibitors; 330,000 tested, 0.46% active; calls by dose curve; tested in A549 cells; further: potency means the concentration at half of the fitted maximal effect; nearly all actives have a fitted effect of over 30% in size
Starred values were filed as active, the others as inactive; i = inactive; ? = inconclusive; . = no result given; + = active, no number; ! = not active in a repeat; [ ] = remark or other dose. Unless noted, the call rests on the fitted dose curve; in most records, active means well fitted curve in the direction sought with a large enough effect; inconclusive means small, poorly fitted or top-dose-only effect, or another doubt; inactive means no such curve, though single readings can be large; an effect the other way counts as inactive or inconclusive. On the % scale 0 is the no-effect control and ±100 the full control effect.

SMILES	FBPA Giardia inh	HCMV antiviral	FMDV inh	HCV inh	VACV mCherry inh	VACV Venus inh
CCN(CC(=O)NCc1ccc(F)cc1)C(=O)COc1ccc2ccccc2c1	1%	28	-10%	-14%	i	-11%
COc1ccc2ccc(C(C)(C(C)=O)C(=O)OC(C)C)cc2c1 (stereo not drawn)	.	-16	-23%	-25%	-7%	-19%
O=C(Nc1cccc(Cl)c1)Nc1cccc(C(=O)O)c1	13%	61	14µM*	14%	i	16%
O=S(=O)(NCCNCC=Cc1ccc(Br)cc1)c1cccc2cnccc12	.	.	.	.	-11%	?
Cn1c(NC(=O)c2ccccc2C(F)(F)F)cc(=O)n(C)c1=O	3%	-66*	-18%	10%	-11%	-6%
Cn1c(=O)oc2cc(S(=O)(=O)N3CCC(C(=O)N4CCN(c5ccccc5)CC4)CC3)ccc21	5%	?	?	5%	i	-14%
CCN(CC)CCC(c1ccc(OC)cc1)c1c(OC)cc(OC)c2c(C)cc(=O)oc12 (stereo not drawn)	4%	.	.	.	.	.
CCOC(=O)c1c(-c2ccccc2)csc1NC(=O)c1nc(SCC)ncc1Cl	.	6	-19%	.	-12%	5%
COc1ccc(NC(=O)c2c(C)oc3ccc(O)c(CN4CCCCCC4)c23)cc1	.	-67*	-11%	.	-3%	-23%
COc1ccc(NC(=O)c2ccc3c(c2)c(C)c(C)n3Cc2ccc(F)cc2)c(OC)c1	.	+	-12%	.	-10%	-9%
Cc1csc(N(C(=O)c2cccc(S(=O)(=O)N(C)C)c2)c2ccccc2)n1	-1%	-3	8.9µM*	12%	-10%	-14%
COc1ccc(-c2nc(CN3CCC(c4ccccc4)CC3)c(C)o2)cc1OC	1%	-65*	-15%	?	-19%	-17%
O=C(/C=C/c1ccccc1)NC(NC(=S)Nc1cccc(Cl)c1)C(Cl)(Cl)Cl (stereo not drawn)	0%	-75*	-19%	?	.	.
COc1ccc(CCNC(=O)c2c(C)nn(-c3ccc(F)cc3)c2-n2cccc2)c(OC)c1OC	.	?	?	.	-28%	-23%
O=C(COC(=O)c1cc([N+](=O)[O-])ccc1NCCO)Nc1cccc(S(=O)(=O)N2CCCC2)c1	.	-1	0%	?	-16%	0%
CN(c1ccccc1)S(=O)(=O)c1cccc(NC(=O)c2ccc3ncsc3c2)c1	-3%	0	35µM*	11µM*	-28%	-13%
CCCNC(=O)c1cc2c(c(-c3cccc(-c4ccc(F)cc4)c3)n1)[C@@H](CCO)N(S(=O)C(C)(C)C)C2 (stereo partly drawn)	.	-96*	?	.	23%	-5%
CCOc1ccccc1CNCc1cccn1-c1nnc(N2CCN(c3ccccc3)CC2)s1	.	-98*	?	.	?	?
CCOC(=O)CC(=O)CSc1nc(CC)c(C)cc1C#N	2%	-89*	11%	15%	i[7.34 µM]	-15%[7.34 µM]
COc1cccc(-c2nn(C)c3sc(C(=O)NCCc4cccc(C)c4)cc23)c1	.	-69*	-26%	.	?	-29%
COc1ccc(OC)c(-c2cc(C(=O)NCCc3ccccc3)c3c(-c4ccc(C)cc4)[nH]nc3n2)c1	.	3	1%	.	-12%	-24%
CCOC(=O)c1c(NC(=O)CSc2nnc(-c3ccc(Cl)cc3)o2)sc2c1CCC2	.	-38	1%	3%	-14%	-18%
O=C(NC12CC3CC(CC(C3)C1)C2)c1ccc(-c2cccc(Cl)c2)o1	1%	-63*	29%	?	-20%	-15%
Cc1ccc(C(=O)Nc2cccc(C(=O)O)c2)cc1S(=O)(=O)N1CCOCC1	-3%	72	.	33%	-12%	-5%
COc1cc(OC)cc(N2C(=O)N(Cc3ccc(C(C)(C)C)cc3)c3ccccc3S2(=O)=O)c1	.	?	0%	.	10%	-3%
SMILES	FBPA Giardia inh	HCMV antiviral	FMDV inh	HCV inh	VACV mCherry inh	VACV Venus inh
COc1ccc(N(CC(=O)Nc2cc(OC)c(OC)cc2C(=O)O)S(=O)(=O)c2c(C)noc2C)cc1	.	-11	4%	20%	.	.
Cc1cccc(N2CCN(C(=O)COc3ccc4ccc(=O)oc4c3)CC2)c1C	7%	?	?	11µM*	.	.
O=C(Nc1cc(C(F)(F)F)ccc1Cl)c1ccncc1	-3%	?	-20%	6%	0%	-5%
O=S(=O)(c1cccs1)N1CCN(c2cccc(Cl)c2)CC1	-9%	-5	-8%	17%	?	-16%
Cc1cccc(CNC(=O)c2cnn(-c3nccc(-c4cccs4)n3)c2C(C)C)n1	.	.	?	.	-23%	-13%
O=C(Nc1ccc2c(c1)CCC2)c1ccc(F)c(S(=O)(=O)N2CCOCC2)c1	0%	?	-26%	16µM*	i	-20%
NC(=O)c1cc(N2CC2)c([N+](=O)[O-])cc1[N+](=O)[O-]	-2%	-13	1.3µM*	0%	i	-12%
CCOC(=O)c1ccc(N2C(=O)c3n[nH]c(-c4cccs4)c3C2c2ccc(Cl)cc2Cl)cc1 (stereo not drawn)	.	-107*	?	.	?	?
Cc1c(C(=O)NCCN2CCC(c3ccccc3)CC2)cnn1-c1nccc(-c2cccs2)n1	.	.	-10%	.	?	-27%
CCCC1(C)Nc2ccccc2-c2nc3ccccc3n21 (stereo not drawn)	-1%	73	0%	-16%	?	-11%
O=C(Nc1nccs1)C12CC3CC(C1)CC(C(=O)Nc1nccs1)(C3)C2	-2%	3	25µM*	?	.	?
COC(=O)/C(=C/c1cccnc1)NC(=O)c1ccccc1	4%	33	-16%	6%	-9%	-11%
CCSc1ccccc1C(=O)N1CCN(c2nc3ccccc3s2)CC1	.	-67*	?	.	i[7.34 µM]	-16%[7.34 µM]
COC(=O)c1cc(NC(=O)c2cc(-c3ccc(OC)cc3)oc2C(F)(F)F)ccc1N1CCOCC1	-14%	-25	-25%	7.1µM*	.	.
CN1CCN(CC(O)COC(c2ccccc2)c2ccccc2)CC1 (stereo not drawn)	2%	?	-5%	16µM*	-3%	-4%
COc1cccc(NC(=O)c2cc3ccccc3cc2OC)c1	0%	132	74%	-22%	.	.
CCOC(=O)c1c(C)[nH]c(C)c1S(=O)(=O)N(C)CC(=O)N(C)Cc1ccccc1	2%	-21	7%	5%	.	.
C=CCn1c(C)cc(C(=O)CSc2nnc(-c3cccc(S(=O)(=O)N(CC)CC)c3)o2)c1C	1%	-13	-16%	8.9µM*	?	-23%
Cc1ccc(N2CCN(S(=O)(=O)c3nnc(NC(=O)c4ccco4)s3)CC2)cc1	?	7	-20%	16%	i	-5%
C=CCn1c(CCNC(=O)c2ccc(Cl)c(Cl)c2)nnc1SCCOc1ccc(OC)cc1	0%	-5	28µM*	10µM*	.	.
O=S(=O)(Nc1cccc(F)c1)c1ccc2[nH]c3c(c2c1)CCCCC3	.	22	29%	.	-12%	-8%
